# Results from PubChem BioAssay (NCATS).
# Results filed as inconclusive are left out. Entries that show only a call come without a potency. Unmarked numbers belong to inactive results. Calls of active or inactive are those of the source. Calls come from the whole dose curve; as a rule, active = well fitted curve in the direction sought with a large enough effect; inconclusive = small, poorly fitted or top-dose-only effect, or another doubt; inactive = no such curve, though single readings can be large; an effect the other way counts as inactive or inconclusive.
# Experiments:
# [1] = target: ATP-dependent 6-phosphofructokinase (Trypanosoma brucei brucei) (UniProt O15648); experiment: qHTS Assay to Find Inhibitors of T. brucei phosphofructokinase: hit validation (AID 492961);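 note: luminescence reports ADP formed as PFK phosphorylates fructose-6-phosphate with ATP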
# Sequence of ATP-dependent 6-phosphofructokinase (Trypanosoma brucei brucei) (O15648 whole entry, looked up): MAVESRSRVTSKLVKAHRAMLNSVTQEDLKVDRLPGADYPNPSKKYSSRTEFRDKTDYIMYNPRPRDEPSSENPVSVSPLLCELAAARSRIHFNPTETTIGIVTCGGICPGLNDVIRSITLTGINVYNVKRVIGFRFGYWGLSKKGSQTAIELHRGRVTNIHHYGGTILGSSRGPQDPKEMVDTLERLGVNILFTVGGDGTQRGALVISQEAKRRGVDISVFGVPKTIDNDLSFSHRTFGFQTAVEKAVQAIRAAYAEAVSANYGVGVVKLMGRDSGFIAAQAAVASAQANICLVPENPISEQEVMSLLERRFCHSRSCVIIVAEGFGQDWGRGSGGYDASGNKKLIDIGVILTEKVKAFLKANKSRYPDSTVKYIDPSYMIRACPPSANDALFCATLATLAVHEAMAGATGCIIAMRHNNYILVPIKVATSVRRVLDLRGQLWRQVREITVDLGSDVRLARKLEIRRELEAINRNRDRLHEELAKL
# Outline: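 Reaction: 0.1 M triethanolamine pH 8.0, 5 mM MgCl2, F6P 0.5 mM, ATP 0.1 mM, PFK 1.25 nM, 45 min RT. Read-out: ADP-Glo luminescence. Analysis: concentration-response fits, classed by r2 and efficacy.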
# [2] = qHTS profiling for inhibitors of Plasmodium falciparum proliferation (AID 504749); note: potency is the fitted concentration of half-maximal effect; for all read-outs here: nearly all actives have a fitted effect of over 60% in size; conditions: P. falciparum in erythrocytes, SYBR Green DNA, 72 h; for activity, negative = inhibition: at 28.7 µM (top of the series)
# Outline: (§1)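 Quantitative HTS: compounds pinned into medium, infected erythrocytes added (0.3% parasitemia, 2.5% hematocrit), 72 h culture at 37 C under 5% CO2. Saponin/Triton lysis with SYBR Green I, overnight RT, then fluorescence read.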
# 3D7 = experiment: as above; conditions: P. falciparum in erythrocytes, SYBR Green DNA, 72 h; series mostly up to 28.7 µM
# Outline: as §1
# AA1029 = experiment: as above; conditions: P. falciparum in erythrocytes, SYBR Green DNA, 72 h; series mostly up to 28.7 µM
# Outline: as §1
# AS120 = experiment: as above; conditions: P. falciparum in erythrocytes, SYBR Green DNA, 72 h; series mostly up to 28.7 µM
# Outline: as §1
# ATS189 = experiment: as above; conditions: P. falciparum in erythrocytes, SYBR Green DNA, 72 h; series mostly up to 28.7 µM
# Outline: as §1
# CP185 = experiment: as above; conditions: P. falciparum in erythrocytes, SYBR Green DNA, 72 h; series mostly up to 28.7 µM
# Outline: as §1
# CP191 = experiment: as above; conditions: P. falciparum in erythrocytes, SYBR Green DNA, 72 h; series mostly up to 28.7 µM
# Outline: as §1
# CP211 = experiment: as above; conditions: P. falciparum in erythrocytes, SYBR Green DNA, 72 h; series mostly up to 28.7 µM
# Outline: as §1
# CP217 = experiment: as above; conditions: P. falciparum in erythrocytes, SYBR Green DNA, 72 h; series mostly up to 28.7 µM
# Outline: as §1
# CP238 = experiment: as above; conditions: P. falciparum in erythrocytes, SYBR Green DNA, 72 h; series mostly up to 28.7 µM
# Outline: as §1
# CP252 = experiment: as above; conditions: P. falciparum in erythrocytes, SYBR Green DNA, 72 h; series mostly up to 28.7 µM
# Outline: as §1
# CP262 = experiment: as above; conditions: P. falciparum in erythrocytes, SYBR Green DNA, 72 h; series mostly up to 28.7 µM
# Outline: as §1
# CP265 = experiment: as above; conditions: P. falciparum in erythrocytes, SYBR Green DNA, 72 h; series mostly up to 28.7 µM
# Outline: as §1
# CP286 = experiment: as above; conditions: P. falciparum in erythrocytes, SYBR Green DNA, 72 h; series mostly up to 28.7 µM
# Outline: as §1
# Dd2 = experiment: as above; conditions: P. falciparum in erythrocytes, SYBR Green DNA, 72 h; series mostly up to 28.7 µM
# Outline: as §1
# FAB9 = experiment: as above; conditions: P. falciparum in erythrocytes, SYBR Green DNA, 72 h; series mostly up to 28.7 µM
# Outline: as §1
# N140 = experiment: as above; conditions: P. falciparum in erythrocytes, SYBR Green DNA, 72 h; series mostly up to 28.7 µM
# Outline: as §1
# P94_40 = experiment: as above; conditions: P. falciparum in erythrocytes, SYBR Green DNA, 72 h; series mostly up to 28.7 µM
# Outline: as §1
# TAB109 = experiment: as above; conditions: P. falciparum in erythrocytes, SYBR Green DNA, 72 h; series mostly up to 28.7 µM
# Outline: as §1
smiles,measurement,setting,value
NC(C(=O)O)c1ccc(O)cc1 (stereo not given),Potency,[1],inactive
same,"activity, negative = inhibition",[2]; parasite line A,3.02%
same,"activity, negative = inhibition",[2]; parasite line B,9.1%
same,Potency,3D7,inactive
same,Potency,AA1029,inactive
same,Potency,AS120,inactive
same,Potency,ATS189,inactive
same,Potency,CP185,inactive
same,Potency,CP191,inactive
same,Potency,CP211,inactive
same,Potency,CP217,inactive
same,Potency,CP238,inactive
same,Potency,CP252,inactive
same,Potency,CP262,inactive
same,Potency,CP265,inactive
same,Potency,CP286,inactive
same,Potency,Dd2,inactive
same,Potency,FAB9,inactive
same,Potency,N140,inactive
same,Potency,P94_40,inactive
same,Potency,TAB109,inactive
CCCC(=O)O[C@]1(C(=O)COC(C)=O)CC[C@H]2C3C[C@H](F)C4=CC(=O)C=CC4(C)[C@@]3(F)[C@@H](O)CC21C (stereo not given in full),Potency,[1],inactive
same,"activity, negative = inhibition",[2]; parasite line A,-8.4%
same,"activity, negative = inhibition",[2]; parasite line B,-24.8%
same,Potency,3D7,inactive
same,Potency,AA1029,inactive
same,Potency,AS120,inactive
same,Potency,ATS189,inactive
same,Potency,CP185,inactive
same,Potency,CP191,inactive
same,Potency,CP211,inactive
same,Potency,CP217,inactive
same,Potency,CP238,inactive
same,Potency,CP252,inactive
same,Potency,CP262,inactive
same,Potency,CP265,inactive
same,Potency,CP286,inactive
same,Potency,Dd2,inactive
same,Potency,FAB9,inactive
same,Potency,N140,inactive
same,Potency,P94_40,inactive
same,Potency,TAB109,inactive
CC(CCC(=O)O)C1CCC2C3C(=O)C[C@@H]4CC(=O)CC[C@@]4(C)C3CC(=O)[C@]12C (stereo not given in full),Potency,[1],inactive
same,"activity, negative = inhibition",[2]; parasite line A,-3.83%
same,"activity, negative = inhibition",[2]; parasite line B,1.51%
same,Potency,3D7,inactive
same,Potency,AA1029,inactive
same,Potency,AS120,inactive
same,Potency,ATS189,inactive
same,Potency,CP185,inactive
same,Potency,CP191,inactive
same,Potency,CP211,inactive
same,Potency,CP217,inactive
same,Potency,CP238,inactive
same,Potency,CP252,inactive
same,Potency,CP262,inactive
same,Potency,CP265,inactive
same,Potency,CP286,inactive
same,Potency,Dd2,inactive
same,Potency,FAB9,inactive
same,Potency,N140,inactive
same,Potency,P94_40,inactive
same,Potency,TAB109,inactive
COC1CC2CCC(C)[C@](O)(O2)C(=O)C(=O)N2CCCCC2C(=O)OC(C(C)CC2CCC(O)C(OC)C2)CC(=O)C(C)/C=C(/C)C(O)C(OC)C(=O)C(C)CC(C)C=CC=C/C=C\1C (stereo not given in full),Potency,[1],inactive
same,Potency,[2]; parasite line A,3.55 µM (active)
same,Potency,[2]; parasite line B,1.41 µM (active)
same,Potency,3D7,2 µM (active)
same,Potency,AA1029,2.24 µM (active)
same,Potency,AS120,1.12 µM (active)
same,Potency,ATS189,3.16 µM (active)
same,Potency,CP185,4.47 µM (active)
same,Potency,CP191,2.51 µM (active)
same,Potency,CP211,4.26 µM (active)
same,Potency,CP217,3.55 µM (active)
same,Potency,CP238,3.16 µM (active)
same,Potency,CP252,2.51 µM (active)
same,Potency,CP262,inactive
same,Potency,CP265,2.82 µM (active)
same,Potency,CP286,4.47 µM (active)
same,Potency,Dd2,1.58 µM (active)
same,Potency,FAB9,8.91 µM (active)
same,Potency,N140,1.26 µM (active)
same,Potency,P94_40,1.41 µM (active)
same,Potency,TAB109,2.24 µM (active)
CC1(C(=O)O)CCC2(C)CCC3(C)C(=CC(=O)C4C5(C)CCC(O)C(C)(C)C5CCC43C)C2C1 (stereo not given),Potency,[1],inactive
same,"activity, negative = inhibition",[2]; parasite line A,8.05%
same,"activity, negative = inhibition",[2]; parasite line B,1.81%
same,Potency,3D7,inactive
same,Potency,AA1029,inactive
same,Potency,AS120,inactive
same,Potency,ATS189,inactive
same,Potency,CP185,inactive
same,Potency,CP191,inactive
same,Potency,CP211,inactive
same,Potency,CP217,inactive
same,Potency,CP238,inactive
same,Potency,CP252,inactive
same,Potency,CP262,inactive
same,Potency,CP265,inactive
same,Potency,CP286,inactive
same,Potency,Dd2,inactive
same,Potency,FAB9,inactive
same,Potency,N140,inactive
same,Potency,P94_40,inactive
same,Potency,TAB109,inactive
O=C1C(I)=CC(=C(c2cc(I)c(O)c(I)c2)c2ccccc2C(=O)O)C=C1I,Potency,[1],inactive
same,"activity, negative = inhibition",[2]; parasite line A,1.17%
same,"activity, negative = inhibition",[2]; parasite line B,-0.638%
same,Potency,3D7,inactive
same,Potency,AA1029,inactive
same,Potency,AS120,inactive
same,Potency,ATS189,inactive
same,Potency,CP185,inactive
same,Potency,CP191,inactive
same,Potency,CP211,inactive
same,Potency,CP217,inactive
same,Potency,CP238,inactive
same,Potency,CP252,inactive
same,Potency,CP262,inactive
same,Potency,CP265,inactive
same,Potency,CP286,inactive
same,Potency,Dd2,inactive
same,Potency,FAB9,inactive
same,Potency,N140,inactive
same,Potency,P94_40,inactive
same,Potency,TAB109,inactive
C[n+]1c2cc(N)ccc2cc2ccc(N)cc21,Potency,[1],inactive
same,Potency,[2]; parasite line A,0.398 µM (active)
same,Potency,[2]; parasite line B,1 µM (active)
same,Potency,3D7,0.398 µM (active)
same,Potency,AA1029,0.708 µM (active)
same,Potency,AS120,1 µM (active)
same,Potency,ATS189,1.12 µM (active)
same,Potency,CP185,0.631 µM (active)
same,Potency,CP191,0.282 µM (active)
same,Potency,CP211,0.953 µM (active)
same,Potency,CP217,0.891 µM (active)
same,Potency,CP238,0.708 µM (active)
same,Potency,CP252,0.794 µM (active)
same,Potency,CP262,1.35 µM (active)
same,Potency,CP265,1.26 µM (active)
same,Potency,CP286,0.178 µM (active)
same,Potency,Dd2,0.355 µM (active)
same,Potency,FAB9,0.199 µM (active)
same,Potency,N140,0.631 µM (active)
same,Potency,P94_40,0.631 µM (active)
same,Potency,TAB109,0.447 µM (active)
CO/N=C(/C(=O)N[C@@H]1C(=O)N2C(C(=O)O)=C(CSc3nc(C)c(CC(=O)O)s3)CS[C@H]12)c1csc(N)n1,Potency,[1],inactive
same,"activity, negative = inhibition",[2]; parasite line A,5.91%
same,"activity, negative = inhibition",[2]; parasite line B,4.95%
same,Potency,3D7,inactive
same,Potency,AA1029,inactive
same,Potency,AS120,inactive
same,Potency,ATS189,inactive
same,Potency,CP185,inactive
same,Potency,CP191,inactive
same,Potency,CP211,inactive
same,Potency,CP217,inactive
same,Potency,CP238,inactive
same,Potency,CP252,inactive
same,Potency,CP262,inactive
same,Potency,CP265,inactive
same,Potency,CP286,inactive
same,Potency,Dd2,inactive
same,Potency,FAB9,inactive
same,Potency,N140,inactive
same,Potency,P94_40,inactive
same,Potency,TAB109,inactive
Cc1ccc(/C=C2/C(=O)C3(C)CCC2C3(C)C)cc1 (stereo not given),Potency,[1],inactive
same,"activity, negative = inhibition",[2]; parasite line A,14.8%
same,"activity, negative = inhibition",[2]; parasite line B,12%
same,Potency,3D7,inactive
same,Potency,AA1029,inactive
same,Potency,AS120,inactive
same,Potency,ATS189,inactive
same,Potency,CP185,inactive
same,Potency,CP191,inactive
same,Potency,CP211,inactive
same,Potency,CP217,inactive
same,Potency,CP238,inactive
same,Potency,CP252,inactive
same,Potency,CP262,inactive
same,Potency,CP265,inactive
same,Potency,CP286,inactive
same,Potency,Dd2,inactive
same,Potency,FAB9,inactive
same,Potency,N140,inactive
same,Potency,P94_40,inactive
same,Potency,TAB109,inactive
CC1(Cn2ccnn2)[C@H](C(=O)O)N2C(=O)C[C@H]2S1(=O)=O (stereo not given in full),Potency,[1],inactive
same,"activity, negative = inhibition",[2]; parasite line A,4.59%
same,"activity, negative = inhibition",[2]; parasite line B,0.438%
same,Potency,3D7,inactive
same,Potency,AA1029,inactive
same,Potency,AS120,inactive
same,Potency,ATS189,inactive
same,Potency,CP185,inactive
same,Potency,CP191,inactive
same,Potency,CP211,inactive
same,Potency,CP217,inactive
same,Potency,CP238,inactive
same,Potency,CP252,inactive
same,Potency,CP262,inactive
same,Potency,CP265,inactive
same,Potency,CP286,inactive
same,Potency,Dd2,inactive
same,Potency,FAB9,inactive
same,Potency,N140,inactive
same,Potency,P94_40,inactive
same,Potency,TAB109,inactive
